Wnt act: activators of Wnt/beta-catenin signaling; AID 743398; activation, % at 9.35 µM; 300,000 tested, 1.2% active; Wnt/beta-catenin reporter cell assay, activator, plate reader; in the data active means activation above about 30%, passing the limit was not always enough; inconclusive means no clear call, values can overlap the other calls;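 further: 0% = neutral control wells and 100% = positive control wells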
SMARCA2 act: increases SMARCA2 function in MMTV reporter cells. 370,000 tested, 1% active. MG213 cells, MMTV-luciferase reporter, dexamethasone, overnight. activation, % at 9.1 µM; in the data active means activation above about 7.8%;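 further: 0% = vehicle wells and 100% = reference activator wells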
MITF act: increases MITF-driven TRPM1 promoter luciferase signal | SK-MEL-5 TRPM1-promoter luciferase, 24 h; % of positive control, neutral wells = 0 | activation, % at 12.5 µM | 300,000 tested, 0.75% active;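 active means mean activation of at least 80% with every replicate also reaching 80%; inconclusive means mean reaches 80% but some replicate falls short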;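 further: 0% = neutral control wells and 100% = parthenolide positive control wells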
FGF22 binding: FGF22 (human) thermal shift binding; recombinant FGF22 thermal shift, SYPRO orange fluorescence; percent of sucrose octasulfate shift, DMSO zero; AID 651658; 340,000 tested, 1.5% active; Q9HCT0; activity (Tm shift, normalised), % at 9.99 µM;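 active means mean Tm shift, scaled 0 neutral to 100 positive control, at about 1.3% or above, every replicate too, limit read from the data; inconclusive means no clear call, values can overlap the other calls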
AF4-AF9 inh: MLL-AF4/AF9 protein interaction inhibition | P42568 | AlphaScreen, biotin-AF4 peptide binding to FLAG-AF9 | inhibition, % at 10 µM | 350,000 tested, 0.47% active;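 active means every replicate reaching a set inhibition limit, whatever the replicate mean, cut at about 25% in these data; inconclusive means mean inhibition reaches that limit but some replicates miss it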;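 further: 0% = plate neutral control median and 100% = total signal loss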
Target sequence (P42568 whole entry, looked up): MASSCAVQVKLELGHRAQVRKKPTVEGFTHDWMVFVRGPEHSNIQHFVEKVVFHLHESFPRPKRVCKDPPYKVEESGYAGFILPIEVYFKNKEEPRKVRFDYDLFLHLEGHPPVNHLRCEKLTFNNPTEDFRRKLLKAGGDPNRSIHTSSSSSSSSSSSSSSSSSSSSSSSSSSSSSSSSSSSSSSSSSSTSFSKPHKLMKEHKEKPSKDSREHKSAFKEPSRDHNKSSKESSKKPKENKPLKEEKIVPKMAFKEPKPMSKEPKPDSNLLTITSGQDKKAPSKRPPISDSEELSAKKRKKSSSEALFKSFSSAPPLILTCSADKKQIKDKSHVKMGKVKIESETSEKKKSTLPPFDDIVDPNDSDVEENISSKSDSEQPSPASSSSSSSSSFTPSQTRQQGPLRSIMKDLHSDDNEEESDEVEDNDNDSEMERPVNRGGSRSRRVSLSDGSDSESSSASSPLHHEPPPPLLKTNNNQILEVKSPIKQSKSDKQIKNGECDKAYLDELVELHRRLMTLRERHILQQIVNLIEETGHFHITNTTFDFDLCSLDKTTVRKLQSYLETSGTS
esBAF inh: inhibitors of esBAF chromatin remodeling in mouse ES cells. AID 602393. 350,000 tested, 2% active. reporter increase, % at 12.5 µM. Bmi1-luciferase knock-in reporter, 24 h; 100% = twice the neutral-well signal; in the data active means activation above about 40%; inconclusive means no clear call, values can overlap the other calls;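 further: 0% = median of the plate's neutral control wells and 100% = double that signal; a rise in the Bmi1 reporter signal indicates esBAF inhibition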
SMARCA2 act conf: confirmation of SMARCA2 (BRM) function activators | activation, % at 9.1 µM | 3,500 tested, 30% active | MG213 cells, MMTV-luciferase with dexamethasone, luminescence, overnight; MG213 cells expressing E1A, Rb sequestered; DMSO wells 0%, reference activator 100% | shares compounds with SMARCA2 act | AID 652260;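 active means activation above its plate's cutoff, the mean activation of tested wells plus 3 SD, cut at about 7.9% in these data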
VP16 Luc act: GAL4-VP16 reporter activation counter-screen | shares compounds with SMARCA2 act | HEK293 GAL4-VP16 pG5luc reporter, luciferase luminescence; scaled: DMSO wells 0%, SAHA wells 100% | activation, % at 9.1 µM | 3,500 tested, 41% active;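 active means activation above the solvent-only control well mean plus 3 SD, averaged across control plates, cut at about 5.2% in these data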
The depositor's hits bear a star; ! = a repeat was not active. In the library only some 4.3% were active in any assay of this set; here they are far more common.

Results for CCCNC(=O)N1CC2(CN(Cc3nccs3)C2)c2c([nH]c3cc(OC)ccc23)[C@@H]1CO ?
FGF22 binding: 0; AF4-AF9 inh: 1

Results for O=C(CCl)NC1CCCc2ccccc21 (stereo not drawn) ?
Wnt act: 0; SMARCA2 act: 9.3*; MITF act: -14; FGF22 binding: 0; AF4-AF9 inh: -2; SMARCA2 act conf: -2; VP16 Luc act: -1

What do the screens show for `Cc1[nH]nc2c1C(c1ccccc1)N(Cc1ccccc1)C2=O` (stereo not drawn)?
Wnt act: -1; SMARCA2 act: 0; FGF22 binding: 42; AF4-AF9 inh: -13

How did Cc1ccc2c(c1)sc1nc(=O)n(-c3ccccc3)c(=O)n12 do in these assays?
Wnt act: 55*; SMARCA2 act: 12*; MITF act: 48; FGF22 binding: 0; AF4-AF9 inh: 0; SMARCA2 act conf: 8.4*; VP16 Luc act: 12*

Results for CN1CCN(Cc2nc3ccccc3c(=O)n2Cc2nc(-c3ccc([N+](=O)[O-])cc3)cs2)CC1 ?
SMARCA2 act: 17*; MITF act: -65; SMARCA2 act conf: 44*; VP16 Luc act: 2

What do the screens show for `CCOc1ccccc1NC(=O)C(=O)/C=C(\O)c1cc(OC)ccc1OC`?
SMARCA2 act: -3; esBAF inh: -2

What do the screens show for `O=C(O)c1cccc(Oc2ccc(C(=O)O)c([N+](=O)[O-])c2)c1`?
Wnt act: -1; SMARCA2 act: 1; MITF act: 4; FGF22 binding: 0; AF4-AF9 inh: 5; esBAF inh: -3

Results for COc1ccc2c3c([nH]c2c1)[C@H](CO)N(C(=O)C1CCCCC1)CC31CCN(C)CC1 ?
AF4-AF9 inh: 4

What do the screens show for `Cc1ccccc1-n1c(C)nnc1SCC(=O)NNC(=O)c1ccccc1`?
Wnt act: 1; SMARCA2 act: 8.0*; MITF act: -7; FGF22 binding: 0; AF4-AF9 inh: 1; SMARCA2 act conf: 5; VP16 Luc act: 1

How did COc1ccccc1NC(=S)N(CCCN(C)C)Cc1cc2cc3c(cc2[nH]c1=O)OCO3 do in these assays?
Wnt act: 5; SMARCA2 act: 8.0*; MITF act: -5; FGF22 binding: 44*; AF4-AF9 inh: 4; SMARCA2 act conf: -1; VP16 Luc act: 0

How did CC1(C)Cc2c(sc(NC(=O)c3ccc4ncsc4c3)c2C(N)=O)C(C)(C)N1 do in these assays?
Wnt act: -2; SMARCA2 act: 8.5*; MITF act: -77; FGF22 binding: 0; AF4-AF9 inh: -2; SMARCA2 act conf: 13*; VP16 Luc act: 8.0*

What do the screens show for `CO[C@@H]1CN(C)C(=O)c2ccc(NC(=O)C3CCCCC3)cc2OC[C@H](C)N(Cc2nccs2)C[C@H]1C`?
FGF22 binding: -1; AF4-AF9 inh: -4; esBAF inh: -3

What do the screens show for `CN(C)CCCNc1cc(C(C)(C)C)nc2c(-c3ccccc3)cnn12`?
Wnt act: 43*; SMARCA2 act: 9.3*; FGF22 binding: 0; AF4-AF9 inh: inconclusive; SMARCA2 act conf: 6; VP16 Luc act: 6.7*

What do the screens show for `CC1(C)Cc2c(c(-c3ccco3)nc3sc4c(NCCN5CCOCC5)ncnc4c23)CO1`?
Wnt act: 0; SMARCA2 act: 3; MITF act: -18; FGF22 binding: 0; AF4-AF9 inh: 1

Results for O=[N+]([O-])c1cccnc1Oc1ccccc1F ?
Wnt act: -2; SMARCA2 act: 9.6*; MITF act: -9; FGF22 binding: 0; AF4-AF9 inh: 0; esBAF inh: -9; SMARCA2 act conf: 1; VP16 Luc act: 2

Results for COc1cc(C2Oc3ccccc3C=C2[N+](=O)[O-])cc(OC)c1OC (stereo not drawn) ?
Wnt act: 15; SMARCA2 act: 21*; FGF22 binding: 0; AF4-AF9 inh: 19; SMARCA2 act conf: -13; VP16 Luc act: 3

What do the screens show for `Cn1c(=O)cc(OCCCC(=O)NCc2ccccn2)c2ccccc21`?
Wnt act: 14; SMARCA2 act: 0; esBAF inh: -7

What do the screens show for `CCc1ccc2[nH]c(=O)c(CN(CCN(C)C)C(=O)Nc3ccccc3OC)cc2c1`?
SMARCA2 act: 0; MITF act: 9; esBAF inh: -3

Results for CC(C)CN(C)C(=O)CCc1nnc(Cc2cccc(C(F)(F)F)c2)o1 ?
Wnt act: -1; SMARCA2 act: 8.4*; MITF act: 64; FGF22 binding: 0; AF4-AF9 inh: -1; SMARCA2 act conf: 6; VP16 Luc act: 5.2*

What do the screens show for `Cc1cccc(NC(=O)Nc2nnc(N3CCCCC3C)s2)c1C` (stereo not drawn)?
Wnt act: -3; SMARCA2 act: 8.0*; FGF22 binding: 0; AF4-AF9 inh: 3; esBAF inh: 20; SMARCA2 act conf: -2; VP16 Luc act: 2

What do the screens show for `O=C(O)c1cc(N/N=C2/CC(c3ccccc3)Oc3ccccc32)ccc1Cl` (stereo not drawn)?
Wnt act: 14; SMARCA2 act: 10*; MITF act: 13; SMARCA2 act conf: 3; VP16 Luc act: 2

How did CC(=O)c1cccc(Nc2cc(C)nc3ccc(C)cc23)c1 do in these assays?
Wnt act: 2; SMARCA2 act: 11*; MITF act: -10; FGF22 binding: 0; AF4-AF9 inh: 3; SMARCA2 act conf: 1; VP16 Luc act: 0

Results for C[C@H](CO)N1C[C@H](C)[C@H](CN(C)Cc2ccc(Cl)c(Cl)c2)Oc2ccc(NC(=O)c3ccncc3)cc2CC1=O ?
FGF22 binding: 0; AF4-AF9 inh: 1; esBAF inh: 9

How did Cc1cc(N/N=C\c2ccccc2)nc(-c2ccccc2O)n1 do in these assays?
Wnt act: 13; SMARCA2 act: 13*; MITF act: 6; SMARCA2 act conf: -2; VP16 Luc act: 3

How did CC(C)n1nnnc1C1c2ccccc2C(=O)N1CCc1ccccc1F (stereo not drawn) do in these assays?
Wnt act: 1; SMARCA2 act: 8.8*; FGF22 binding: 0; AF4-AF9 inh: 1; SMARCA2 act conf: 5; VP16 Luc act: 7.4*

Screens: PubChem BioAssay, several laboratories
